Measured values as given in PubChem BioAssay (EPA / NIEHS).
Active and inactive are the calls of the source. Rule for the calls: active = hit-call score of the fitted dose curve at least 0.9, where 1 is the maximum; inactive = score below 0.9.

Legend:
[1] = molecular target: Bile acid receptor (Homo sapiens) (UniProt Q96RI1); assay: ATG_IR1_CIS: Attagene CIS-FACTORIAL HepG2 Assay for human Nuclear Receptor Subfamily 1 Group H Member 4 (NR1H4), IR1 submotif (AID 2282946); conditions: IR1 reporter transcription, actives raise or lower the signal
Method in brief: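 Readout: reporter transcript levels by RT-PCR with fluorescent capillary electrophoresis, from HepG2 cells transiently transfected with multiplexed cis-regulated reporters and dosed 24 h. Gain- or loss-of-signal fitted versus DMSO negative control.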

[2] = ATG_GRE_CIS: Attagene CIS-FACTORIAL HepG2 Assay for human Glucocorticoid Response Elements (GRE) (AID 2282947); conditions: HepG2 GRE cis-reporter, Attagene multiplex mRNA; actives raise or lower the signal
Method in brief: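 Cells (HepG2) bearing transfected cis-promoter reporter transcription units were treated with chemical for 24 hours. Reporter mRNA was measured via RT-PCR with capillary electrophoresis, and activity was fitted in both directions relative to DMSO.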

[3] = ATG_ISRE_CIS: Attagene CIS-FACTORIAL HepG2 Assay for human Interferon Regulatory Factor 1 (IRF1) binding to an Interferon-Stimulated Response Element (ISRE) (AID 2282948); conditions: HepG2 ISRE cis-reporter (Attagene), mRNA transcription readout; actives raise or lower the signal
Method in brief: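 Multiplexed mRNA reporter readout in human liver HepG2 cells: cis-element-driven reporters transfected, compound added for 24 h, transcripts amplified, fluorescently labelled and sized by capillary electrophoresis; curve fitting bidirectional against DMSO.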

[4] = ATG_M_32_CIS: Attagene CIS-FACTORIAL HepG2 Assay for M32 Transcription Factor (Internal Marker) (AID 2282949); conditions: HepG2 Attagene cis-factorial M32 reporter, mRNA; actives raise or lower the signal;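 note: background control marker of the multiplexed CIS panel rather than a real target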
Method in brief: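 HepG2 human liver cells transiently transfected with cis-promoter-driven multiple reporter transcription units, dosed 24 h. Reporter mRNA quantified by RT-PCR, FAM-labelled primer extension, HpaI digest and capillary electrophoresis; bidirectional fit versus DMSO baseline.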

[5] = ATG_M_06_CIS: Attagene CIS-FACTORIAL HepG2 Assay for M06 Transcription Factor (Internal Marker) (AID 2282950); conditions: HepG2 Attagene CIS-FACTORIAL M06 internal marker reporter; actives raise or lower the signal
Method in brief: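 Internal background marker within multiplexed cis-reporter HepG2 system. Cells transiently transfected, dosed 24 h; reporter mRNA measured by RT-PCR, HpaI digestion and capillary electrophoresis. Bidirectional fit relative to DMSO.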

[6] = molecular target: Hypoxia-inducible factor 1-alpha (Homo sapiens) (UniProt Q16665); assay: ATG_HIF1a_CIS: Attagene CIS-FACTORIAL HepG2 Assay for human Hypoxia Inducible Factor 1 (HIF1A) (AID 2282951); conditions: HepG2 Attagene cis-factorial HIF1a reporter transcription; actives raise or lower the signal
Method in brief: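 HepG2 cells transiently transfected with multiplexed cis-promoter reporter units; reporter mRNA read 24 h after dosing by RT-PCR, 6-FAM primer-extension labelling, HpaI digestion and capillary electrophoresis. Bidirectional fit versus DMSO baseline.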

[7] = molecular target: Hepatocyte nuclear factor 6 (Homo sapiens) (UniProt Q9UBC0); assay: ATG_HNF6_CIS: Attagene CIS-FACTORIAL HepG2 Assay for human Hepatocyte Nuclear Factor 6 (HNF6) (AID 2282952); conditions: HepG2 Attagene cis-factorial HNF6 reporter transcription; actives raise or lower the signal
Method in brief: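 First, HepG2 cells were transfected with the multiplexed cis reporter library and dosed with chemical for 24 h. Next, RNA was reverse-transcribed, PCR-amplified and fluorescently labelled. Finally, HpaI-digested fragments were read by capillary electrophoresis.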

[8] = molecular target: Heat shock factor protein 1 (Homo sapiens) (UniProt Q00613); assay: ATG_HSE_CIS: Attagene CIS-FACTORIAL HepG2 Assay for human Heat Shock Transcription Factor 1 (HSE) (AID 2282953); conditions: HepG2 HSE cis-reporter, Attagene RNA transcription; actives raise or lower the signal
Method in brief: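 HepG2 cells transfected with cis-promoter reporter units sensing endogenous transcription factor activity; reporter mRNA quantified 24 h post-dose by RT-PCR and capillary electrophoresis of 6-FAM-labelled products. Bidirectional fitting against DMSO.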

[9] = ATG_MRE_CIS: Attagene CIS-FACTORIAL HepG2 Assay for human Metal Responsive Element (MRE) (AID 2282954); conditions: HepG2 MRE cis-reporter transcription, Attagene multiplex; actives raise or lower the signal
Method in brief: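 Cells were transfected with cis-promoter reporter transcription units, then dosed for 24 h. RNA was reverse-transcribed, amplified, fluorescently labelled and resolved by capillary electrophoresis, and activity was fitted in both directions relative to DMSO.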

[10] = ATG_PBREM_CIS: Attagene CIS-FACTORIAL HepG2 Assay for human Phenobarbital-responsive Enhancer Module (PBREM) (AID 2282955); conditions: HepG2 PBREM cis-reporter, Attagene multiplexed transcription; actives raise or lower the signal
Method in brief: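 HepG2 cells transiently transfected with multiple cis-regulated reporter transcription units; endogenous factor activity at the PBREM element measured as reporter mRNA 24 h after dosing, via RT-PCR and capillary electrophoresis of fluorescent fragments; bidirectional fitting versus DMSO.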

[11] = molecular target: Paired box protein Pax-6 (Homo sapiens) (UniProt P26367); assay: ATG_Pax6_CIS: Attagene CIS-FACTORIAL HepG2 Assay for human Paired Box 6 (PAX6) (AID 2282956); conditions: HepG2 CIS-FACTORIAL PAX6 reporter transcription, RNA readout; actives raise or lower the signal
Method in brief: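 Fluorescent RT-PCR products separated by capillary electrophoresis report PAX6-linked promoter mRNA in HepG2 cells 24 h post-dose. Curves fitted bidirectionally, DMSO as negative control.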

[12] = ATG_PXRE_CIS: Attagene CIS-FACTORIAL HepG2 Assay for human Pregnane X Receptor Element (PXRE) (AID 2282957); conditions: HepG2 Attagene CIS-FACTORIAL PXRE reporter, mRNA; actives raise or lower the signal
Method in brief: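 After a 24 h chemical incubation, total RNA from transfected HepG2 cells was reverse-transcribed and reporter cDNA amplified, FAM-labeled, HpaI-digested and sized by capillary electrophoresis. DMSO served as baseline for bidirectional curve fitting.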

[13] = ATG_PPRE_CIS: Attagene CIS-FACTORIAL HepG2 Assay for human Peroxisome Proliferator-activated Response Element (PPRE) (AID 2282958); conditions: HepG2 PPRE cis-element reporter, Attagene transcription factor profiling; actives raise or lower the signal
Method in brief: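 HepG2 cells transiently transfected with multiplexed cis-element reporter units measure endogenous transcription factor activity. After 24 h compound exposure, reporter mRNA is quantified by RT-PCR, 6-FAM labeling, HpaI digestion and capillary electrophoresis; bidirectional fits are made against DMSO baseline.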

[14] = ATG_RORE_CIS: Attagene CIS-FACTORIAL HepG2 Assay for human RAR-related Orphan Receptor Element (RORE) (AID 2282959); conditions: HepG2 Attagene cis-factorial RORE reporter, mRNA; actives raise or lower the signal
Method in brief: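 HepG2 cells transiently transfected with multiple cis-element reporter transcription units, exposed to chemical for 24 h. Reporter mRNA quantified by RT-PCR, 6-FAM primer-extension labeling, HpaI digestion and capillary electrophoresis; bidirectional fit versus DMSO baseline.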

[15] = ATG_Sox_CIS: Attagene CIS-FACTORIAL HepG2 Assay for human SRY-box transcription factor (SOX) (AID 2282960); conditions: HepG2 Attagene cis-factorial SOX reporter, mRNA; actives raise or lower the signal
Method in brief: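 HepG2 cells transiently transfected with cis-element-driven multiple reporter transcription units, dosed 24 h; reporter mRNA measured by RT-PCR, FAM labelling, HpaI digestion and capillary electrophoresis. Bidirectional fit versus DMSO baseline.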

[16] = molecular target: Transcription factor Sp1 (Homo sapiens) (UniProt P08047); assay: ATG_Sp1_CIS: Attagene CIS-FACTORIAL HepG2 Assay for human Specificity Protein 1 (Sp1) (AID 2282961); conditions: HepG2 Sp1 cis-reporter transcription, actives raise or lower the signal
Method in brief: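 HepG2 cells transiently transfected with multiple reporter transcription units driven by cis-regulatory elements; Sp1-responsive reporter mRNA measured 24 h after dosing by RT-PCR and capillary electrophoresis fluorescence, fitted bidirectionally against DMSO baseline.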

[17] = ATG_SREBP_CIS: Attagene CIS-FACTORIAL HepG2 Assay for human Sterol Regulatory Element Binding (SREBP) (AID 2282962); conditions: HepG2 Attagene cis-factorial SREBP reporter, mRNA; actives raise or lower the signal
Method in brief: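 Endogenous factor activity is measured in HepG2 through multiplexed reporter units under cis-element control. Following a 24 h incubation, reporter transcripts are reverse-transcribed, PCR-amplified and sized by capillary electrophoresis; activity is fitted in both directions relative to DMSO.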

[18] = molecular target: Signal transducer and activator of transcription 3 (Homo sapiens) (UniProt P40763); assay: ATG_STAT3_CIS: Attagene CIS-FACTORIAL HepG2 Assay for human Signal Transducer and Activator of Transcription 3 (STAT3) (AID 2282963); conditions: HepG2, Attagene cis-factorial STAT3 reporter transcription; actives raise or lower the signal
Method in brief: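 HepG2, MRTU-transfected, 24 h dosing. RNA → RT → PCR → FAM label → HpaI → CE. Bidirectional fit vs DMSO.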

[19] = ATG_TA_CIS: Attagene CIS-FACTORIAL HepG2 Assay for human TA Basal Promoter (AID 2282964); conditions: HepG2 Attagene CIS-factorial TA basal promoter reporter; actives raise or lower the signal
Method in brief: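 HepG2 cells transiently transfected with multiple reporter units under cis promoter elements, reporting endogenous transcription factor activity; this endpoint tracks the TA basal promoter as background control. Reporter mRNA after 24 h dosing measured by RT-PCR/capillary electrophoresis; bidirectional fits versus DMSO.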

[20] = ATG_TCF_b_cat_CIS: Attagene CIS-FACTORIAL HepG2 Assay for human T-Cell-Factor with beta-catenin (TCF/b-cat) (AID 2282965); conditions: HepG2 TCF/beta-catenin cis-reporter transcription, actives raise or lower the signal
Method in brief: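 In this cis-format system, transfected HepG2 cells report endogenous transcription factor activity. Readout after 24 h exposure is reporter transcript abundance from RT-PCR and capillary electrophoresis, analysed for gain or loss of signal versus DMSO.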

Measured: outcome

Bile acid receptor (Homo sapiens), sequence (Q96RI1 whole entry, looked up): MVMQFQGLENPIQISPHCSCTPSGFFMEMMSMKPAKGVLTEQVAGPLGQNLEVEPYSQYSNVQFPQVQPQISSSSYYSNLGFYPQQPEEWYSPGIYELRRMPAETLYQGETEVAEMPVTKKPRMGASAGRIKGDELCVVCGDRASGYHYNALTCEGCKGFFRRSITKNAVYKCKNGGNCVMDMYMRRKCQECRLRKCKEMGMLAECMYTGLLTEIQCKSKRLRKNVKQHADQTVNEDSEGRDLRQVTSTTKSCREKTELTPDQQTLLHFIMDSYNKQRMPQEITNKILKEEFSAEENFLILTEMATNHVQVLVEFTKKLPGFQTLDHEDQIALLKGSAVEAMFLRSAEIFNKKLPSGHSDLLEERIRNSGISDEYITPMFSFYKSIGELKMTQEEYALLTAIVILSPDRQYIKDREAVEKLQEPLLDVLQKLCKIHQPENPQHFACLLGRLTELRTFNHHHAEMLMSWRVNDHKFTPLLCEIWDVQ
Paired box protein Pax-6 (Homo sapiens), sequence (P26367 whole entry, looked up): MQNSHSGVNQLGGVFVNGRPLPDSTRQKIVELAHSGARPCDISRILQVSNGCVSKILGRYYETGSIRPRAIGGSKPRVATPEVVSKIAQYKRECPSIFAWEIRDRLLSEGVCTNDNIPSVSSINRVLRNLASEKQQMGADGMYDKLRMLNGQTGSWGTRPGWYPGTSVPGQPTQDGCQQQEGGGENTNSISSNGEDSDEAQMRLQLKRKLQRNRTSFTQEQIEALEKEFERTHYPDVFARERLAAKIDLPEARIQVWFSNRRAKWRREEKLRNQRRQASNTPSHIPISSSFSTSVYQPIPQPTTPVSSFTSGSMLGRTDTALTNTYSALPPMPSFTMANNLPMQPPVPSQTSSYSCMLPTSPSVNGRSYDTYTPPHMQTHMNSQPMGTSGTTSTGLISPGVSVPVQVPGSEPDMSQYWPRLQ
Hepatocyte nuclear factor 6 (Homo sapiens), sequence (Q9UBC0 whole entry, looked up, the tested form may be a part): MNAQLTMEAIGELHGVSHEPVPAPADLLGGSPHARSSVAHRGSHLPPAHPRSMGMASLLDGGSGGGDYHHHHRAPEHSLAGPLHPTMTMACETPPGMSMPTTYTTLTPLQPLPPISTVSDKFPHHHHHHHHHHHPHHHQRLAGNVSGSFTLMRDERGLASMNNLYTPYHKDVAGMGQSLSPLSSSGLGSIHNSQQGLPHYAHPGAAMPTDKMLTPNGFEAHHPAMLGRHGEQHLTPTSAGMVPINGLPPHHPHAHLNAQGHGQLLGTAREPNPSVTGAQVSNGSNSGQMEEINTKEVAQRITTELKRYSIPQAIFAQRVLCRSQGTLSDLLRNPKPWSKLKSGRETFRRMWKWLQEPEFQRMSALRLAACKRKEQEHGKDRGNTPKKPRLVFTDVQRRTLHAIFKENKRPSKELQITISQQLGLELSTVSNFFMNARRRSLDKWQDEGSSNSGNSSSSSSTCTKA
Hypoxia-inducible factor 1-alpha (Homo sapiens), sequence (Q16665 whole entry, looked up): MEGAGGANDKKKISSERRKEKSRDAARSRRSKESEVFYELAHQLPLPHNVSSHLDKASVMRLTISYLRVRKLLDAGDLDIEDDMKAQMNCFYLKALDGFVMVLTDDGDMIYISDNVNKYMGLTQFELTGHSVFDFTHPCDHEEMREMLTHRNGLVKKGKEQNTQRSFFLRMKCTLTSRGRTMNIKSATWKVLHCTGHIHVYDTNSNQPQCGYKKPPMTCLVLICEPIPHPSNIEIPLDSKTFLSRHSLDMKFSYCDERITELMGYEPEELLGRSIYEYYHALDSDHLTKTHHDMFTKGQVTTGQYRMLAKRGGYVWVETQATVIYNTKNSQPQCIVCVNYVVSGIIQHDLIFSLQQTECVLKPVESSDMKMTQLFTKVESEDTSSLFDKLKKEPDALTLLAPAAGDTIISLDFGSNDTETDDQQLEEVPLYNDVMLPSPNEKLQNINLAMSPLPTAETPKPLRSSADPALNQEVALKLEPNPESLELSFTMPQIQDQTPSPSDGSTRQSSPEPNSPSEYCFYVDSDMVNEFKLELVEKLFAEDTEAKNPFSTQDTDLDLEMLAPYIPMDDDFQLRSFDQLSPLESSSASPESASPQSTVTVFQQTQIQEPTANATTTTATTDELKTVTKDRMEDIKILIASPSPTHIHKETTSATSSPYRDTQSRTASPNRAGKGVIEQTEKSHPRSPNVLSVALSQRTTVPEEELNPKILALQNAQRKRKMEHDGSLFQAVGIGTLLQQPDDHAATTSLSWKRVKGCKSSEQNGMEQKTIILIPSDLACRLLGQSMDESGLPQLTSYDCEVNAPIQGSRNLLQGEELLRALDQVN
Signal transducer and activator of transcription 3 (Homo sapiens), sequence (P40763 whole entry, looked up): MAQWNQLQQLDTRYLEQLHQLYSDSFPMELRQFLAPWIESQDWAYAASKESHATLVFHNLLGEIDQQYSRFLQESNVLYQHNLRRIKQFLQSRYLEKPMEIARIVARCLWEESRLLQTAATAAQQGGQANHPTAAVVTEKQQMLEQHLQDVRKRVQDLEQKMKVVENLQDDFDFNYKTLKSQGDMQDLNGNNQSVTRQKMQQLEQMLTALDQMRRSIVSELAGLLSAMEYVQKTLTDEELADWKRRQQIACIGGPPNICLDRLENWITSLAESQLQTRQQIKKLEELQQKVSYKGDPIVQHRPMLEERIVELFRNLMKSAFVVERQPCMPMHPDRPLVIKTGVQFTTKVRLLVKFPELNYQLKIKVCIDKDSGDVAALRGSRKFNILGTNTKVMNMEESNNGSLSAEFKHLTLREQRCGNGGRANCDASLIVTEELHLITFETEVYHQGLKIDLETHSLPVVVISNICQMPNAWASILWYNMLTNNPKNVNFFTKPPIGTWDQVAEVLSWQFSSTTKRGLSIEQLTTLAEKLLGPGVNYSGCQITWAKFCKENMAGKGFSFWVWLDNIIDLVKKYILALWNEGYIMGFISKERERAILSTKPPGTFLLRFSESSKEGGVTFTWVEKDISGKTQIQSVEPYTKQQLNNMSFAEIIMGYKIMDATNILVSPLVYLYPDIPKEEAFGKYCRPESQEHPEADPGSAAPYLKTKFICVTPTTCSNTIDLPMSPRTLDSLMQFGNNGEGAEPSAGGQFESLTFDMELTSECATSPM
Heat shock factor protein 1 (Homo sapiens), sequence (Q00613 whole entry, looked up): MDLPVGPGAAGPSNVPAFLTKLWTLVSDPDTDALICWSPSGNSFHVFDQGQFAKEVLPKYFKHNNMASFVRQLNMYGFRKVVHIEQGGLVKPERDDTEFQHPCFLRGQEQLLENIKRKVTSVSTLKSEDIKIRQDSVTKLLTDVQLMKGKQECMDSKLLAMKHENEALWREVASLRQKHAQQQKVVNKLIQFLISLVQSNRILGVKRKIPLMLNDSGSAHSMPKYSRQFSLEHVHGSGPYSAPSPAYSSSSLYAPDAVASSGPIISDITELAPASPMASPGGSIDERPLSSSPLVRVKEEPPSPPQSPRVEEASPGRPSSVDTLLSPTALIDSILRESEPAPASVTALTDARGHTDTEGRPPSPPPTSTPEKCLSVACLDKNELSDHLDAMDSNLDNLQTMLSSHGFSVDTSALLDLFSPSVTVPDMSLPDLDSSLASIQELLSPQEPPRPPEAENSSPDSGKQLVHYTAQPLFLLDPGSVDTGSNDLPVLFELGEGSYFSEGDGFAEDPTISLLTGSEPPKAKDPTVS
Transcription factor Sp1 (Homo sapiens), sequence (P08047 whole entry, looked up): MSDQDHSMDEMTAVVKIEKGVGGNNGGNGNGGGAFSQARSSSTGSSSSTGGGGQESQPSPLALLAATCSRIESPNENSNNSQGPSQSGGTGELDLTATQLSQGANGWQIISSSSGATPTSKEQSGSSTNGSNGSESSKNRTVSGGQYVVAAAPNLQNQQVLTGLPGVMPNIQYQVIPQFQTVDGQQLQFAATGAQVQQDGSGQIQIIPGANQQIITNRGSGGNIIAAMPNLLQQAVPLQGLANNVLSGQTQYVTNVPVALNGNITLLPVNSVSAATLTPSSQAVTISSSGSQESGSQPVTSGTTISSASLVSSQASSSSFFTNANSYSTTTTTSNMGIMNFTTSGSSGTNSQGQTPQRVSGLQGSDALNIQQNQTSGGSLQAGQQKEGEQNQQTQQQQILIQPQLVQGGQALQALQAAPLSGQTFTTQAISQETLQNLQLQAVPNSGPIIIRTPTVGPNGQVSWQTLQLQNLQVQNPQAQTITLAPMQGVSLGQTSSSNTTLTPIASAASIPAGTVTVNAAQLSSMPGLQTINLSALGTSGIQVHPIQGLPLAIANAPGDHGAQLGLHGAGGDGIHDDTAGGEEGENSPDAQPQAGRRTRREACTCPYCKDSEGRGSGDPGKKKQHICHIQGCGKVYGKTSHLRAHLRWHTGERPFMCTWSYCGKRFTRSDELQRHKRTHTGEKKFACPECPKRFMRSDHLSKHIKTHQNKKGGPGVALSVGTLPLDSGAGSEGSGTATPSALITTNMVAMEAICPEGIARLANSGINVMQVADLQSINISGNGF

Nc1cc([N+](=O)[O-])ccc1Cl
inactive: all assays above

CCCCCCCCCOC(C)=O
not listed: [12] | [14] | [15] | [20]
inactive: all other assays above

NCCCN1CCOCC1
not listed: [14]
inactive: all other assays above

CC(=O)OCCC(C)CC(C)(C)C (centres undefined)
not listed: [9]
inactive: all other assays above

COC(=O)c1ccc(C)cc1
not listed: [12] | [13] | [15] | [18] | [19] | [20]
inactive: all other assays above

Clc1cccc(Cl)n1
not listed: [9]
inactive: all other assays above

CN(C)CCOCCN(C)C
not listed: [20]
inactive: all other assays above

O=C1O[C@@H]2[C@@H](O)[C@H](O)O[C@@H]2[C@H]1O
not listed: [13] | [19]
inactive: all other assays above
